A word on the inhibition: it is the drop in the measured response relative to a control, in per cent.

Screen size: about 330,000 compounds; about 1,900 (0.58%) were called active. Roughly 4% stayed inconclusive and do not appear here. No stated cut-off is given here; in the data, inconclusive means inhibition above about 70% without an active follow-up result; inactive means below that. These entries were drawn from the full list. Potency and affinity values are given separately.

This passage reports inhibition results from PubChem BioAssay AID449762 (Southern Research Specialized Biocontainment Screening …, 2010).

The nature of the assay: M. tuberculosis growth inhibition, HTS (AID 449762).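 Further: bacterial growth assessed after seven days of incubation.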 The note with it: M. tuberculosis H37Rv growth inhibition, 7H9 media; at 25 µM; hits give high values.
Turning to `COCCN(C(=O)COC(=O)CCc1ccc(OC)cc1)c1c(N)n(Cc2ccccc2)c(=O)[nH]c1=O`, the inhibition was -4.28% (inactive).

`CCCNC(=O)c1ccc2c(=O)n(Cc3ccco3)c(=S)[nH]c2c1`: the inhibition was 4.3% (inactive).

As to `COc1ccc2cc(C(=O)C3CCCN(C(=O)c4cncs4)C3)ccc2c1` (centres undefined), the inhibition was 0.43% (inactive).

With `Cc1ncoc1C(=O)N1CCCC(C(=O)c2ccc(-c3ccccc3)c(F)c2)C1` (centres undefined), the inhibition is 10.4% (inactive).

As to `Cc1ccc(NC(=O)NCc2ccncc2)cc1Cl`, the inhibition was 4.38% (inactive).

On to `Cc1cc(C)c(NC(=O)CN(C)CC(=O)Nc2cccc(S(=O)(=O)N(C)c3ccccc3)c2)c(C)c1`, for which the inhibition was 1.14% (inactive).

`CN(CC(=O)Nc1ccccc1Cl)C(=O)CSc1ncc(C(F)(F)F)cc1Cl`: the inhibition is 3.84% (inactive).

Take `Cc1cc(Cl)ccc1NC(=O)COC(=O)c1cc([N+](=O)[O-])ccc1N1CCOCC1`: the inhibition was -0.98% (inactive).

Regarding `N#CCCn1cc(C(=O)NCc2ccccc2)c(-c2ccc3c(c2)OCCO3)n1`, the inhibition is -3.92% (inactive).

Turning to `CCN(c1ccccc1)S(=O)(=O)c1ccc(C(=O)Nc2nnc(-c3ccco3)o2)cc1`, the inhibition was 12.1% (inactive).

In the case of `CN(C)S(=O)(=O)c1ccc(C(=O)Nc2nnc(-c3ccco3)o2)cc1`, the inhibition is 70.1% (inactive).

For `O=C(NCCNC(=O)c1ccc(Cl)cc1Cl)c1ccco1`, the inhibition is 2.57% (inactive).

Consider `O=C(O)c1cnn2cc(-c3[nH]ncc3[N+](=O)[O-])cnc12`, for which the inhibition was 0.22% (inactive).

With `Cc1cccc(N2CC(C(=O)Nc3nccs3)CC2=O)c1C` (centres undefined), the inhibition was 4.15% (inactive).

As to `CCOC(=O)C1(Cc2ccc(Cl)cc2)CCN(C(=O)c2cnc(C)cn2)CC1`, the inhibition was -0.58% (inactive).

As to `CSc1ccc(CNC(=O)C2CCC(=O)N(Cc3cccc(F)c3)C2)cc1` (centres undefined), the inhibition is -1.72% (inactive).

For the molecule `Cn1cc(CNC(=O)C2CCC(=O)N(Cc3cccc(C(F)(F)F)c3)C2)cn1` (centres undefined), the inhibition is -6.46% (inactive).

On to `Cc1ccc2nc(NCc3ccccc3)c(C=O)c(=O)n2c1`, for which the inhibition was 2.81% (inactive).

Take `C[C@H](NC(=O)NCc1ccc(F)cc1)C(=O)O`: the inhibition was -0.83% (inactive).

Regarding `Nc1nc2ccccc2n1C(=O)c1cccs1`, the inhibition was 10.2% (inactive).

Consider `COc1ccc(C(=O)n2c(N)nc3ccccc32)cc1OC`, for which the inhibition is 44.1% (inactive).

Consider `c1cc2c3c(cccc3c1)C(N1CCOCC1)=N2`, for which the inhibition is -3.61% (inactive).

Take `c1cc2c3c(cccc3c1)C(N1CCCCC1)=N2`: the inhibition was -4.9% (inactive).

In the case of `Cc1cc(NC(=O)CSc2cn(CCNC(=O)c3ccc(Cl)cc3)c3ccccc23)no1`, the inhibition was -7.12% (inactive).

As to `c1cncc(-c2nc(NCC3CCCO3)c3ccccc3n2)c1` (centres undefined), the inhibition was 6.22% (inactive).

`O=[N+]([O-])c1ccc(-c2nc(NCC3CCCO3)c3ccccc3n2)cc1` (centres undefined): the inhibition is 2.21% (inactive).

For the molecule `C=CCN1C(=O)C(CC(=O)Nc2ccc(OC)cc2)N(Cc2ccco2)C1=S` (centres undefined), the inhibition is -5.03% (inactive).

Turning to `O=C(O)CCNS(=O)(=O)c1ccccc1C(F)(F)F`, the inhibition is -11.5% (inactive).

As for `c1ccc(NCCCNc2ccccc2)cc1`, the inhibition is 2.48% (inactive).

For `COc1cc(CNc2ncn[nH]2)cc(Br)c1OC`, the inhibition was -1.3% (inactive).

Regarding `Cc1ccc(Cn2ccc(=O)c(OCc3ccccc3)c2C)cc1`, the inhibition was -1.87% (inactive).

On to `Cc1c(OCc2ccccc2)c(=O)ccn1Cc1ccccc1`, for which the inhibition was 18% (inactive).

In the case of `CC1(CCc2ccccc2)NC(=O)N(CC(=O)N2CC(=O)Nc3ccccc32)C1=O` (centres undefined), the inhibition was -6.43% (inactive).

As for `Cc1cc(NC(=O)Cn2cnc3sccc3c2=O)no1`, the inhibition is -4.01% (inactive).

On to `O=C(O)c1ccccc1C(=O)N1N=C(c2ccccc2)CC1c1ccccc1O` (centres undefined), for which the inhibition was 0.11% (inactive).

Take `C=CCSc1nnc(COc2ccc(=O)n(-c3ccccc3)n2)n1CC`: the inhibition was 1.1% (inactive).

Take `CCC(=O)Nc1nc2nc(C)cc(=O)n2[nH]1`: the inhibition was -0.66% (inactive).

`Cc1cc(=O)n2[nH]c(NCc3c(F)cccc3Cl)nc2n1`: the inhibition is 11.1% (inactive).

In the case of `Cc1ccc2nc(Nc3ccc(Cl)cc3)c3nncn3c2c1`, the inhibition is 7.65% (inactive).

`O=C(NCCc1ccccc1)[C@@H]1CC=C[C@@H]2CCN(Cc3ccccc3)C(=O)[C@@H]21`: the inhibition was 1.96% (inactive).

For `COc1ccc(CN2CC[C@H]3C=CC[C@@H](C(=O)NCCc4ccccc4)[C@H]3C2=O)cc1OC`, the inhibition was -2.75% (inactive).

Consider `C=C(Cl)CSC(=S)N(CC)CC`, for which the inhibition was 14% (inactive).

For the molecule `CCN(CC)C(=S)SCC(=O)c1ccccc1`, the inhibition was 3.47% (inactive).

Take `CCOC(=O)C1CCN(C(=O)CCc2nnc3ccc(N4CCC(C)CC4)nn23)CC1`: the inhibition is 1.94% (inactive).

In the case of `CCC(C)(C)NC(=O)C(C)OC(=O)c1nsc(Cl)c1Cl` (centres undefined), the inhibition was -2.01% (inactive).

As for `Cc1ccc(-c2cc(C(=O)N/N=C/c3ccco3)[nH]n2)cc1`, the inhibition is -2.14% (inactive).

With `O=C(N/N=C/c1ccco1)c1cc(-c2ccc3ccccc3c2)n[nH]1`, the inhibition is 14.2% (inactive).

As for `CN(C)C(CNC(=O)c1coc2ccccc2c1=O)c1ccccc1` (centres undefined), the inhibition is 8.82% (inactive).

Turning to `COC(=O)C1=C(c2ccc(OCc3ccccc3)cc2)C[C@@H]2CC[C@H]1N2C(=O)NCCCc1ccccc1`, the inhibition is -6.15% (inactive).

Take `COC(=O)C1=C(c2ccc(OCc3ccccc3)cc2)C[C@@H]2CC[C@H]1N2C(=O)NCc1ccccc1`: the inhibition was -9.3% (inactive).

For the molecule `COc1ccc(CNC(=O)c2ccc(S(=O)(=O)NCc3ccco3)cc2)cc1`, the inhibition was 9.2% (inactive).

Turning to `CCN(CC)C(=O)Cc1c(OC)ccc2cc(Br)ccc12`, the inhibition was -2.55% (inactive).

Turning to `COc1ccc2cc(Br)ccc2c1CC(=O)N(C)C`, the inhibition is 8.82% (inactive).

With `O=C(Nc1ccccc1C(F)(F)F)c1ccc2nccnc2c1`, the inhibition was -5.96% (inactive).

Consider `Brc1ccc(/C=N/Nc2nncc(-c3ccccc3)n2)o1`, for which the inhibition was -1.56% (inactive).

As to `CC(=O)c1ccc(N2CCN(C(=O)C3CCN(S(=O)(=O)Cc4ccccc4)CC3)CC2)cc1`, the inhibition was -3.28% (inactive).

As for `Cc1ccc(C(=O)Nc2cccc(C(F)(F)F)c2)cc1NC(=O)c1[nH]cnc1C(N)=O`, the inhibition was 1.02% (inactive).

On to `Cc1ccc(C(=O)Nc2cccc(C(F)(F)F)c2)cc1Nc1cnccn1`, for which the inhibition was 0.61% (inactive).

Regarding `COc1ccc(CN(Cc2ccccn2)S(=O)(=O)c2ccc(-n3cnnn3)c(OC)c2)cc1`, the inhibition was -8.37% (inactive).
